Source: PubChem BioAssay (Tox21)
Inconclusive results are not listed. Activity calls are given as the source filed them. Unless noted, calls follow the shape of the dose curve; as a rule, active = well fitted curve in the direction sought with a large enough effect in the repeat runs; inconclusive = weak or mixed curves; inactive = no such curve, though single readings can be large; an effect the other way counts as inactive or inconclusive.

What was measured:
[1] = qHTS assay to identify small molecule agonists of the peroxisome proliferator-activated receptor delta (PPARd) signaling pathway - cell viability counter screen (AID 743211); also: nearly all actives have a fitted effect of over 55% in size
Outline: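 Counter screen for cytotoxicity run in parallel with the PPARd reporter screen. Beta-lactamase reporter HEK293H cells exposed to compounds 17 h; ATP-based CellTiter-Glo luminescence quantified viability.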

[2] = target: Peroxisome proliferator-activated receptor delta (Homo sapiens) (UniProt Q03181); assay: qHTS assay to identify small molecule agonists of the peroxisome proliferator-activated receptor delta (PPARd) signaling pathway (AID 743212; calls by dose curve)
Sequence of Peroxisome proliferator-activated receptor delta (Homo sapiens) (Q03181 whole entry, looked up): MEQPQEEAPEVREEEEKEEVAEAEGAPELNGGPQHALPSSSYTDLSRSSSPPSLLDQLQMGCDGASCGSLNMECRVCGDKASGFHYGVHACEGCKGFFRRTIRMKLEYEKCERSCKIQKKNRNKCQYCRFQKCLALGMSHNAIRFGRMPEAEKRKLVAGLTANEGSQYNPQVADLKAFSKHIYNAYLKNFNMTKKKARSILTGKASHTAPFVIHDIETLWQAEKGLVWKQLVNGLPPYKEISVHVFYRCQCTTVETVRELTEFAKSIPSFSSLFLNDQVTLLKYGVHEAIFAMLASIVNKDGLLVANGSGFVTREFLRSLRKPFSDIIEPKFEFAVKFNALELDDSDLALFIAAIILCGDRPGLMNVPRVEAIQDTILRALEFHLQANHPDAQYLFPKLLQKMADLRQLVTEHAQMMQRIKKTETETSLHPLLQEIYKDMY
Outline: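 GeneBLAzer PPARd UAS-bla HEK293H cells (beta-lactamase reporter under UAS control), plated and rested 5 h at 37 C, then exposed to compounds in DMSO at 37 C; LiveBLAzer B/G FRET substrate added, 2 h room temperature, fluorescence read.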

[3] = qHTS assay to identify small molecule antagonists of the peroxisome proliferator-activated receptor delta (PPARd) signaling pathway - cell viability counter screen (AID 743213); also: nearly all actives have a fitted effect of over 50% in size
Outline: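 Viability counter-screen, qHTS format: PPARd-bla HEK293H, L165041 300 nM final, 17 h compound exposure at 37 C, CellTiter-Glo luminescence after 30 min RT.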

[4] = target: Peroxisome proliferator-activated receptor delta (Homo sapiens) (UniProt Q03181); assay: qHTS assay to identify small molecule antagonists of the peroxisome proliferator-activated receptor delta (PPARd) signaling pathway (AID 743215; active = well fitted inhibition curve with a large enough effect in the signal ratio in the repeat runs, not every such curve was filed as active; the % refers to the signal ratio;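 also: cells stimulated with agonist L165041 at 300 nM final during compound exposure; series mostly up to about 62 µM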)
Outline: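 With L165041 present at 300 nM final, compounds were incubated 17 h at 37 C on PPARd UAS-bla HEK293H cells. A FRET-based beta-lactamase substrate was then applied for 2 h at room temperature and fluorescence intensity recorded.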

[5] = qHTS assay to identify small molecule agonists of the farnesoid-X-receptor (FXR) signaling pathway - cell viability counter screen (AID 743218); also: nearly all actives have a fitted effect of over 45% in size
Outline: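 After 16 h at 37 C with test compounds, FXR-bla HEK 293T cells were given LiveBLAzer B/G substrate for 2 h at RT and then CellTiter-Glo; luminescence was taken after 30 min.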

[6] = qHTS assay to identify small molecule antagonists of the farnesoid-X-receptor (FXR) signaling pathway - cell viability counter screen (AID 743221; active = well fitted cell-killing curve with a large enough effect in the repeat runs, not every such curve was filed as active; also: nearly all actives have a fitted effect of over 50% in size)
Outline: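 Multiplexed counter screen: viability of FXR-bla HEK 293T cells under agonist stimulation by chenodeoxycholic acid (50 uM, final) and test compound for 16 h at 37 C, measured by CellTiter-Glo luminescence in the reporter wells.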

[7] = target: Vitamin D3 receptor (Homo sapiens) (UniProt P11473); assay: qHTS assay to identify small molecule agonists of the vitamin D receptor (VDR) signaling pathway (AID 743222; calls by dose curve)
Sequence of Vitamin D3 receptor (Homo sapiens) (P11473 whole entry, looked up): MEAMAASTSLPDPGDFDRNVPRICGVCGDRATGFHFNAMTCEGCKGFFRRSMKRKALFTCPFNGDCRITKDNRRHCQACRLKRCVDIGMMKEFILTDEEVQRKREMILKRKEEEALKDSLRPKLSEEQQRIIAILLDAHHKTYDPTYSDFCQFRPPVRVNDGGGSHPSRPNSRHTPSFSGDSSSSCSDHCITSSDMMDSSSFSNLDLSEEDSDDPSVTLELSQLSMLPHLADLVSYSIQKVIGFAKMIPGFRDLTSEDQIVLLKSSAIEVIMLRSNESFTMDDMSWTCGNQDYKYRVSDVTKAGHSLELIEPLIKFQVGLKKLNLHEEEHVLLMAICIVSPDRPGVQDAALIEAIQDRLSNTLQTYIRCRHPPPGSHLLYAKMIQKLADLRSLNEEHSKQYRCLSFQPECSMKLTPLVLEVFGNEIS
Outline: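 VDR-bla cells were seeded, left 4 h, treated with compounds in DMSO for 16 h, incubated 2 h at RT with B/G FRET substrate, and read for fluorescence.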

[8] = target: Vitamin D3 receptor (Homo sapiens) (UniProt P11473); assay: qHTS assay to identify small molecule antagonists of the vitamin D receptor (VDR) signaling pathway (AID 743223; active = well fitted inhibition curve with a large enough effect in the signal ratio in the repeat runs, not every such curve was filed as active; the % refers to the signal ratio)
Outline: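 Cells carrying a VDR-driven beta-lactamase reporter (VDR-bla) were co-treated with compound and 3 nM final 1alpha,25-dihydroxyvitamin D3 for 16 h at 37C; reporter activity was measured as FRET substrate fluorescence after 2 h at room temperature.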

[9] = qHTS assay to identify small molecule agonists of the vitamin D receptor (VDR) signaling pathway - cell viability counter screen (AID 743224); also: series mostly up to about 63 µM; nearly all actives have a fitted effect of over 50% in size
Outline: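 Here cell health was gauged by luminescent ATP detection (CellTiter-Glo, 30 min RT) in VDR-bla cells that had been incubated with test compounds for 16 h at 37C and 5% CO2.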

[10] = qHTS assay to identify small molecule agonists of the NFkB signaling pathway (AID 1159509; active = well fitted curve in the direction sought with a large enough effect in the signal ratio in the repeat runs, not every such curve was filed as active; the % refers to the signal ratio; also: series mostly up to about 61 µM)
Outline: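 After overnight attachment, reporter cells received test compounds, DMSO or positive controls and were incubated 5 hr at 37 C. FRET substrate was then added for 1.5 hr at room temperature before dual-emission fluorescence reading.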

[11] = qHTS assay to identify small molecule agonists of the endoplasmic reticulum stress response signaling pathway (AID 1159516; active = well fitted activation curve with a large enough effect in the signal ratio in the repeat runs, not every such curve was filed as active; the % refers to the signal ratio)
Outline: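 Reporter HeLa cells (ESRE-beta-lactamase) underwent 5 hr compound incubation at 37 C and 5% CO2 in quantitative HTS format. Detection followed 2 hr of FRET substrate loading at room temperature.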

[12] = qHTS assay to identify small molecule agonists of the endoplasmic reticulum stress response signaling pathway - cell viability counter screen (AID 1159517; calls by dose curve;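 also: HeLa cells carrying an ER stress response element beta-lactamase reporter; series mostly up to about 61 µM; nearly all actives have a fitted effect of over 50% in size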)
Outline: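 Luminescence readout: CellTiter-Glo, 30 min RT, same wells as the ESRE-bla reporter read. HeLa ESRE-bla, 1,500 cells/well, o/n 37 C; cpd 5 hr 37 C/5% CO2.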

[13] = qHTS assay to identify small molecule antagonists of the retinoid-related orphan receptor gamma (ROR-gamma) signaling pathway - cell viability counter screen (AID 1159520); also: nearly all actives have a fitted effect of over 50% in size
Outline: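 Tet-on ROR gamma CHO cells (1,000/well) were plated 4 hr, given compounds in DMSO for 2 hr at 37 C, then induced with 1 uM final doxycycline for 16 hr. Viability was read as ATP by CellTiter-Glo luminescence after 30 min.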

[14] = qHTS assay to identify small molecule agonists of the AP-1 signaling pathway - cell viability counter screen (AID 1159525; calls by dose curve; also: nearly all actives have a fitted effect of over 55% in size)
Outline: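 ME-180 AP-1-bla, 2500 cells/well, Opti-MEM + 0.5% dialyzed FBS; overnight 37 °C; cpd 15-pt titration, 5 h 37 °C; CellTiter-Glo 30 min RT; luminescence read; normalised to TOAB and DMSO controls.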

[15] = qHTS assay to identify small molecule agonists of the AP-1 signaling pathway (AID 1159526; calls by dose curve)
[16] = qHTS assay to identify small molecule antagonists of the vitamin D receptor (VDR) signaling pathway - cell viability counter screen (AID 743225); also: nearly all actives have a fitted effect of over 50% in size
Outline: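 HEK293T VDR-bla; cpd + 1a,25-(OH)2D3 3 nM final, 16 h 37C/5% CO2; B/G FRET substrate 2 h RT; then CellTiter-Glo 30 min RT, luminescence.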

[17] = target: Nuclear receptor ROR-gamma (Homo sapiens) (UniProt P51449); assay: qHTS assay to identify small molecule antagonists of the retinoid-related orphan receptor gamma (ROR-gamma) signaling pathway (AID 1159521)
Outline: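 Cells were plated, rested 4 h at 37 C, exposed to compounds for 2 h, then given 1 uM final doxycycline hyclate to induce RORγ expression. After 16 h, ONE-Glo luminescence from the ROR response element reporter was measured.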

[18] = target: Bile acid receptor (Homo sapiens) (UniProt Q96RI1); assay: qHTS assay to identify small molecule antagonists of the farnesoid-X-receptor (FXR) signaling pathway (AID 743217; active = well fitted inhibition curve with a large enough effect in the signal ratio in the repeat runs, not every such curve was filed as active; the % refers to the signal ratio)
Sequence of Bile acid receptor (Homo sapiens) (Q96RI1 whole entry, looked up): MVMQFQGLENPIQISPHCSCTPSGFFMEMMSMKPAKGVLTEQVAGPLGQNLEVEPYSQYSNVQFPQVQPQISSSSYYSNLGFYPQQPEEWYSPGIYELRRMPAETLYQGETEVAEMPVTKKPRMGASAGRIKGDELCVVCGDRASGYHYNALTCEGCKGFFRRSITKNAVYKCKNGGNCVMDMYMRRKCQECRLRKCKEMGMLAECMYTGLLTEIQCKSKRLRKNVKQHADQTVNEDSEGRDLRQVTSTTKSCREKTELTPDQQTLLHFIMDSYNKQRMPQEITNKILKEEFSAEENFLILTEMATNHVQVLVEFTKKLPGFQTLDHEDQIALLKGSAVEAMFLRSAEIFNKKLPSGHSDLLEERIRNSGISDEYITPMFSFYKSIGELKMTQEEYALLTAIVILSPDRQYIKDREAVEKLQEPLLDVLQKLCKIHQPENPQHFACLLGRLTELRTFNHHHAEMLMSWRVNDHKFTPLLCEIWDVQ
Outline: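 In this cell-based antagonist screen, inhibition of CDCA-driven (50 uM final) UAS-beta-lactamase expression in HEK 293T cells was measured by FRET fluorescence following 16 h compound exposure at 37 °C.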

[19] = target: Bile acid receptor (Homo sapiens) (UniProt Q96RI1); assay: qHTS assay to identify small molecule agonists of the farnesoid-X-receptor (FXR) signaling pathway (AID 743220; active = well fitted activation curve with a large enough effect in the signal ratio in the repeat runs, not every such curve was filed as active; the % refers to the signal ratio)
Outline: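 Beta-lactamase reporter under UAS control in GeneBLAzer FXR HEK 293T cells (5000/well) measured with LiveBLAzer FRET substrate after 2 h at room temperature. Compound exposure lasted 16 h at 37C.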

[20] = qHTS assay to identify small molecule agonists of the NFkB signaling pathway - cell viability counter screen (AID 1159515; calls by dose curve; also: series mostly up to about 61 µM; nearly all actives have a fitted effect of over 55% in size)
Outline: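 5 hr compound treatment of NFkB-bla ME-180 cells (2,000/well, seeded overnight beforehand), followed by reporter substrate for 1.5 hr. CellTiter-Glo added afterward; luminescence after 30 min RT.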

Measured: Potency

CCCCCCCCCCCCCCCCCCN(C)C
inactive: [1] | [2] | [3] | [4] | [5] | [6] | [7] | [8] | [9] | [10] | [11] | [12] | [13] | [14] | [15]

O=C(/C=C/c1ccccc1)NCCO
inactive: [1] | [2] | [3] | [4] | [5] | [6] | [7] | [8] | [9] | [16] | [10] | [11] | [12] | [13] | [17] | [15]

CCCCOC(=O)C(=O)OCCCC
inactive: [1] | [2] | [3] | [4] | [18] | [5] | [19] | [6] | [9] | [16] | [10] | [13] | [17] | [14] | [15]

CCN(CCO)c1cccc(C)c1
inactive: [1] | [2] | [3] | [4] | [18] | [5] | [19] | [6] | [9] | [16] | [20] | [11] | [12] | [13] | [17] | [14] | [15]

Nc1nc(=O)n([C@@H]2O[C@H](CO)[C@@H](O)[C@@H]2F)cc1I
inactive: [1] | [2] | [3] | [4] | [5] | [6] | [8] | [9] | [16] | [10] | [11] | [12] | [13] | [17] | [15]

CCNC(=O)/C=C/c1cccc(Br)c1
inactive: [1] | [2] | [3] | [4] | [5] | [6] | [7] | [8] | [9] | [16] | [10] | [11] | [12] | [13] | [17] | [14] | [15]

CC(C)CCCC(C)CC=O (stereo unspecified)
inactive: [1] | [2] | [3] | [5] | [6] | [9] | [16] | [10] | [11] | [12] | [13] | [17] | [14] | [15]

CCCCOC(=O)[C@@H](C)Oc1ccc(Oc2ccc(C(F)(F)F)cn2)cc1
inactive: [1] | [2] | [3] | [4] | [18] | [5] | [6] | [7] | [8] | [9] | [16] | [10] | [12] | [13] | [17] | [14] | [15]
